High-throughput results from PubChem BioAssay.
GoLoco inh red = qHTS Assay for Inhibitors of RGS12 GoLoco Motif Activity (Red Fluorophore); Guanine nucleotide-binding protein G(i) subunit alpha-1 (Homo sapiens), P63096; 230,000 tested, 0.44% active; Potency, µM (doses to about 61.6 µM), for the others: top-dose activity, negative = inhibition, usual class: inhibitors; AID 880, 2007; Gai1:RGS12 GoLoco peptide FP, rhodamine, 10 min; active means well fitted inhibition curve with a large enough effect, not every such curve was filed as active; inactive means no such curve, though single readings can be large or run the other way; further: potency means the concentration at half of the fitted maximal effect; on the % scale 0 is the no-effect control and ±100 the full control effect; nearly all actives have a fitted effect of over 30% in size
VDR inh = Inhibitors of the vitamin D receptor (VDR): qHTS; VDR-SRC2-3 peptide fluorescence polarization, 2 h; Potency, µM, inactives show max response, negative = inhibition, actives largely listed as inhibitors; 400,000 tested, 0.93% active; AID 504847, 2011; further: potency means the concentration at half of the fitted maximal effect; on the % scale 0 is the no-effect control and ±100 the full control effect
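After 23 nl compound addition and a short centrifugation, plates sat for 2 hours at ambient temperature; polarization of fluorescence then indicated loss of VDR binding to peptide SRC2-3.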
HTT ATP protect = qHTS Multiplex Assay to Identify Dual Action Probes in a Cell Model of Huntington: Cytoprotection (ATP); PC12 HTT-Q103 induced, cytoprotection, ATP luminescence, 40 h; Potency, µM (doses to about 56.4 µM), inactives show cytoprotection (ATP increase), actives largely listed as activators; 230,000 tested, 0.14% active; further: potency means the concentration at half of the fitted maximal effect; % of control where 0% means no effect; nearly all actives have a fitted effect of over 45% in size
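ATP quantification (ATPlite) reports survival of PC12 cells in which tebufenozide, 100 nM final, switches on Htt exon 1 with 103 glutamines linked to GFP; compounds are titrated.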
FBPA coupling cs = qHTS Assay for Inhibitors of Fructose-1,6-bisphosphate Aldolase from Giardia Lamblia: Coupling assay counterscreen; 290,000 tested, 0.67% active; AID 2472, 2010; coupling enzyme system counterscreen, AmpLite Red fluorescence; activity change, negative = inhibition, % at 58.2 µM, hits read low; in the data active means activity change below about -30%; further: on the % scale 0 is the no-effect control and ±100 the full control effect
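Fluorescence at 525 nm excitation and 598 nm emission measured inhibition of the coupled detection system without aldolase. Compounds (at 57.5 uM final) were preincubated 10 min at room temperature with coupling enzyme reagent before a 20 min substrate/AmpLite Red step.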
JMJD2E inh = qHTS Assay for Inhibitors of Human Jumonji Domain Containing 2E (JMJD2E); JMJD2E catalytic domain, FDH-coupled NADH fluorescence (FDH is formaldehyde dehydrogenase); Potency, µM (top dose mostly 57.1 µM), without a hit: at the highest dose activity change, negative = inhibition, most hits filed as inhibitors; Lysine-specific demethylase 4E (Homo sapiens), B2RXH2; 230,000 tested, 1.6% active; active means well fitted inhibition curve with a large enough effect, not every such curve was filed as active; inconclusive means small, poorly fitted or top-dose-only effect, or another doubt; inactive means no such curve, though single readings can be large or run the other way;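 further: potency means the concentration at half of the fitted maximal effect; 0% = wells with enzyme and -100% = buffer wells without enzyme; nearly all actives have a fitted effect of over 50% in size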
Target sequence (B2RXH2 1-337 limits assumed): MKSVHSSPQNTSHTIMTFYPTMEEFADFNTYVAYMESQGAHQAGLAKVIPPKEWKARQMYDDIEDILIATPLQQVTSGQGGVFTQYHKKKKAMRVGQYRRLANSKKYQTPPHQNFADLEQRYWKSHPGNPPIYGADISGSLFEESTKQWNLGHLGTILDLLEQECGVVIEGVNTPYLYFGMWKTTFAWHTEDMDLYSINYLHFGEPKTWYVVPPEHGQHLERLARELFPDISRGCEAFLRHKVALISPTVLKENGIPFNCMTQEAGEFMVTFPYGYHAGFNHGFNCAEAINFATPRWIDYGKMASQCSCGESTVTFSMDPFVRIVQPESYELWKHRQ
HttQ103 aggreg = qHTS Multiplex Assay to Identify Dual Action Probes in a Cell Model of Huntington: Aggregate Formation (GFP) | PC12 HttQ103-GFP aggregates, Acumen cytometry, 40 h | Potency, µM (titrated, usually from 46.1 µM), for the others: at the top dose activity change, negative = inhibition, most hits filed as inhibitors | 220,000 tested, 1.1% active | AID 1688, 2009; further: potency means the concentration at half of the fitted maximal effect; on the % scale 0 is the no-effect control and ±100 the full control effect; nearly all actives have a fitted effect of over 60% in size
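PC12 cells stably carrying ecdysone-inducible HTT exon 1 Q103–GFP were induced with tebufenozide (100 nM final) and treated with library compounds in titration. GFP aggregates in lysates were counted by laser scanning cytometry.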
Starred values were filed as active, the others as inactive; ! = repeats disagree; [ ] = dose if it differs, or a comment. Hits are enriched below; roughly 2.3% of the tested compounds scored in any of these assays. Unless noted, the call rests on the fitted dose curve; in most records, active means well fitted curve in the direction sought with a large enough effect; inconclusive means small, poorly fitted or top-dose-only effect, or another doubt; inactive means no such curve, though single readings can be large; an effect the other way counts as inactive or inconclusive.

What do the screens show for `CCOC(=O)C1=C(N)N(c2ccccc2)C(=O)C1`?
GoLoco inh red: -3%; VDR inh: 25µM*; HTT ATP protect: 11%; FBPA coupling cs: 7; JMJD2E inh: 8%; HttQ103 aggreg: 18%

Results for O=C(CCc1ccccc1)NNC(=O)c1ccccn1 ?
GoLoco inh red: -2%; VDR inh: 6%; HTT ATP protect: -80%; FBPA coupling cs: -2; JMJD2E inh: inconclusive; HttQ103 aggreg: 13µM*

How did Cc1cc2cc(C(c3nnnn3C(C)(C)C)N(Cc3ccco3)CC3CCCO3)c(=O)[nH]c2cc1C (centres undefined) do in these assays?
GoLoco inh red: 6%; VDR inh: 7%; HTT ATP protect: -36%; JMJD2E inh: inconclusive; HttQ103 aggreg: 6%

How did CCOC(=O)c1ccccc1NC(=O)c1c(O)c2ccccc2n(CC)c1=O do in these assays?
GoLoco inh red: 10%; VDR inh: 6%; HTT ATP protect: inconclusive; FBPA coupling cs: 1; JMJD2E inh: inconclusive; HttQ103 aggreg: inconclusive

Results for CCCCCn1ccc(=N)cc1 ?
GoLoco inh red: 13µM*; VDR inh: 3%; HTT ATP protect: 0%[0.074 µM]; FBPA coupling cs: -9; JMJD2E inh: -12%; HttQ103 aggreg: inconclusive

How did O=C(CCNc1ccc(Br)cc1)c1cccc([N+](=O)[O-])c1 do in these assays?
GoLoco inh red: 15%; VDR inh: 89µM*; HTT ATP protect: 4%; FBPA coupling cs: -1; JMJD2E inh: -9%; HttQ103 aggreg: -3%

How did O=C1/C(=C\c2ccco2)SC(=S)N1c1ccccc1 do in these assays?
GoLoco inh red: 70%; VDR inh: 4%; FBPA coupling cs: -6; JMJD2E inh: 20µM*; HttQ103 aggreg: 13%

Results for O=C(Nc1ccc(S(=O)(=O)Nc2ncccn2)cc1)c1ccccc1NS(=O)(=O)c1ccc(F)cc1 ?
GoLoco inh red: -7%; VDR inh: -7%; HTT ATP protect: -60%; FBPA coupling cs: 15; JMJD2E inh: inconclusive; HttQ103 aggreg: 11%

What do the screens show for `O=C(Nc1ccc(Oc2cccnc2)cc1)c1ccccc1Cl`?
VDR inh: -2%; FBPA coupling cs: -1; JMJD2E inh: -6%; HttQ103 aggreg: 11µM*

Results for CN(Cc1ccco1)c1nc(-c2ccccc2C(F)(F)F)nc2ccccc12 ?
GoLoco inh red: 16%; VDR inh: 35µM*; HTT ATP protect: 4%; FBPA coupling cs: -1

What do the screens show for `COC(=O)c1cc(O)c(O)c(O)c1`?
GoLoco inh red: -2%; VDR inh: -4%; FBPA coupling cs: 2; JMJD2E inh: 16µM*; HttQ103 aggreg: -4%

What do the screens show for `Cc1cc(C)n2c(SCC(=O)Nc3ccc(F)cc3)nnc2n1`?
GoLoco inh red: -2%; VDR inh: inconclusive; HTT ATP protect: -1%[10 µM]; FBPA coupling cs: 1; JMJD2E inh: -6%; HttQ103 aggreg: 16%[9.22 µM]

Results for COc1ccc(-n2[nH]c(C)cc2=O)cc1 ?
GoLoco inh red: 6%; VDR inh: 5%; HTT ATP protect: -15%; FBPA coupling cs: -32*; JMJD2E inh: 6%; HttQ103 aggreg: inconclusive

How did c1ccc2c(c1)CCN(c1nc3cc4c(cc3s1)OCCO4)C2 do in these assays?
VDR inh: -3%; HTT ATP protect: -17%; FBPA coupling cs: -38*; JMJD2E inh: -1%; HttQ103 aggreg: 5%

Results for COc1ccc(-c2c(C)nn3c(N4CCN(c5cc(Cl)ccc5C)CC4)cc(C)nc23)cc1OC ?
VDR inh: -1%

How did Cc1c(C#N)c(NC(=O)CCl)n(Cc2ccc(F)cc2)c1C do in these assays?
GoLoco inh red: 9%; VDR inh: -25%; HTT ATP protect: -91%; FBPA coupling cs: 0; JMJD2E inh: -29%; HttQ103 aggreg: 6.3µM*
